Inconclusive results are not listed. The source made the active and inactive calls. Unless noted, the call rests on the fitted dose curve; in most records, active means well fitted curve in the direction sought with a large enough effect; inconclusive means small, poorly fitted or top-dose-only effect, or another doubt; inactive means no such curve, though single readings can be large; an effect the other way counts as inactive or inconclusive.
Key:
[1] = molecular target: DNA repair nuclease/redox regulator APEX1 (Homo sapiens) (UniProt P27695); assay: qHTS Validation Assay for Inhibitors of the Human Apurinic/apyrimidinic Endonuclease 1 (APE1) (AID 1705;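 further: TAMRA fluorescence gain over two minutes as APE1 cuts a quenched THF abasic duplex; series mostly up to about 57 µM; on the % scale 0 is the no-effect control and ±100 the full control effect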)
Outline: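 qHTS, 1536-well. APE1 + cpd 15 min RT → 50 nM TAMRA/BHQ-2 THF-abasic dsDNA substrate → kinetic fluorescence, 3 reads/60 s; delta(read3−read1) = reaction progress. No-enzyme buffer = negative control.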

[2] = Counterscreen for APE1 Inhibitors: Fluorescent Dye Displacement Validation Assay (AID 1707);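 further: plate controls were ThO with dsDNA and no compound for no effect and ThO without dsDNA for full effect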
Outline: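 Loss of Thiazole Orange fluorescence marks promiscuous DNA binders. The dye (250 nM) is mixed with 50 nM abasic-site dsDNA in pH7.5 Tris buffer containing MgCl2, then compounds are added and emission is read once.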

[3] = molecular target: Endonuclease 4 (Escherichia coli (strain K12)) (UniProt P0A6C1); assay: Counterscreen for APE1 Inhibitors: qHTS Validation Assay for Inhibitors of Endonuclease IV (AID 1708); further: on the % scale 0 is the no-effect control and ±100 the full control effect
Outline: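 Conditions: 2 nM enzyme, 50 nM TAMRA/BHQ-2 substrate, pH 7.5 Tris buffer with 2 mM MgCl2, RT. Compound preincubation 15 min; readout three fluorescence reads 60 s apart, third-minus-first.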

[4] = molecular target: Ferritin light chain (Equus caballus) (UniProt P02791); assay: qHTS Validation Assay for Identification of Novel General Anesthetics (AID 2323); further: series mostly up to about 77 µM; on the % scale 0 is the no-effect control and ±100 the full control effect
Outline: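 Fluorescence at 535 nm (excitation 380 nm) reported loss of 1-AMA binding to horse-spleen apoferritin (10 uM) in PBS with 50% saturated 1-aminoanthracene, after 10 min room-temperature incubation with compound; values from Hill fits of normalized response.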

[5] = Validation screen for inhibitors of Lassa infection (AID 463096; calls by dose curve; further: on the % scale 0 is the no-effect control and ±100 the full control effect)
[6] = Validation screen for small molecules that induce DNA re-replication in MCF 10A normal breast cells (AID 463097); further: 0% is about no effect; nearly all actives have a fitted effect of over 60% in size
Outline: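 Image-based qHTS: normal breast cells are incubated with compound for 48 hr, stained with Hoechst, and scanned for total nuclear fluorescence. Compounds raising the fraction of nuclei with elevated DNA content count as re-replication inducers.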

[7] = Quantitative high throughput screen for delayed death inhibitors of the malarial parasite plastid, 96 hour incubation (AID 488745); further: nearly all actives have a fitted effect of over 70% in size; further: potency means the concentration at half of the fitted maximal effect
Outline: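 Decreased firefly luciferase luminescence indicates inhibited growth of reporter-integrated P. falciparum after two generations (96 h, 37 C, 5% CO2). Infected erythrocytes at 0.1% parasitemia, 2% hematocrit, in Albumax-supplemented RPMI 1640.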

[8] = molecular target: Transient receptor potential cation channel subfamily V member 1 (Homo sapiens) (UniProt Q8NER1); assay: HTS Assay for Compounds that Act as Enhancers of the Vanilloid Receptor 1 (AID 488979); further: 0% is about no effect
Outline: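 TRPV1 cells loaded with Fluo-8 calcium dye; compound added and Ca2+ signal (ex 480/em 520 nm) followed 3 min, then capsaicin at EC20 added and read 2 more min to detect enhancement.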

[9] = molecular target: Thyrotropin-releasing hormone receptor (Homo sapiens) (UniProt P34981); assay: qHTS for Small Molecule Agonists and Allosteric Enhancers of Human TRH Receptor: Validation Screen for Agonists (AID 493127;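 active means calcium activation more than 3 SD above the typical response in the agonist read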;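 further: intracellular calcium rise by fluo-8 fluorescence before TRH EC20 addition; 0% is about no effect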); conditions: TRH receptor agonist cell assay; at 2 µM; active compounds read high
Outline: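 Compound-evoked intracellular calcium release in fluo-8-loaded TRHR cells, read kinetically on FDSS (Ex 480/Em 530, 1 s/cycle) after 23 nL pintool transfer. Agonist phase preceded 10 nM TRH EC20 addition.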

[10] = molecular target: Phospholipid hydroperoxide glutathione peroxidase GPX4 (Homo sapiens) (UniProt P36969); assay: Primary qHTS Assay for Inhibitors of Recombinant Selenoprotein Glutathione Peroxidase 4 (GPX4) (AID 1845192); further: series mostly up to about 50 µM; on the % scale 0 is the no-effect control and ±100 the full control effect; nearly all actives have a fitted effect of over 65% in size
Outline: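 Steps: GPX4 plus compound, 30 min RT; add GR/GSH/NADPH master mix; start with cumene hydroperoxide; read 340/450 nm fluorescence at 0 and 15 min. Finals were 200 nM GPX4, 1 mM GSH, 0.5 mM CHP, 0.5 mM NADPH, 100 nM GR.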

Ferritin light chain (Equus caballus), sequence (P02791 2-175 limits assumed): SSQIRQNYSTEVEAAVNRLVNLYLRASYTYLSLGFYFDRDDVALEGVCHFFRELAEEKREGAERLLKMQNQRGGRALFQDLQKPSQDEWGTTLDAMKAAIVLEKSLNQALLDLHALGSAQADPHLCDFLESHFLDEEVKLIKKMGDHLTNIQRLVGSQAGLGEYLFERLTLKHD
Transient receptor potential cation channel subfamily V member 1 (Homo sapiens), sequence (Q8NER1 whole entry, looked up): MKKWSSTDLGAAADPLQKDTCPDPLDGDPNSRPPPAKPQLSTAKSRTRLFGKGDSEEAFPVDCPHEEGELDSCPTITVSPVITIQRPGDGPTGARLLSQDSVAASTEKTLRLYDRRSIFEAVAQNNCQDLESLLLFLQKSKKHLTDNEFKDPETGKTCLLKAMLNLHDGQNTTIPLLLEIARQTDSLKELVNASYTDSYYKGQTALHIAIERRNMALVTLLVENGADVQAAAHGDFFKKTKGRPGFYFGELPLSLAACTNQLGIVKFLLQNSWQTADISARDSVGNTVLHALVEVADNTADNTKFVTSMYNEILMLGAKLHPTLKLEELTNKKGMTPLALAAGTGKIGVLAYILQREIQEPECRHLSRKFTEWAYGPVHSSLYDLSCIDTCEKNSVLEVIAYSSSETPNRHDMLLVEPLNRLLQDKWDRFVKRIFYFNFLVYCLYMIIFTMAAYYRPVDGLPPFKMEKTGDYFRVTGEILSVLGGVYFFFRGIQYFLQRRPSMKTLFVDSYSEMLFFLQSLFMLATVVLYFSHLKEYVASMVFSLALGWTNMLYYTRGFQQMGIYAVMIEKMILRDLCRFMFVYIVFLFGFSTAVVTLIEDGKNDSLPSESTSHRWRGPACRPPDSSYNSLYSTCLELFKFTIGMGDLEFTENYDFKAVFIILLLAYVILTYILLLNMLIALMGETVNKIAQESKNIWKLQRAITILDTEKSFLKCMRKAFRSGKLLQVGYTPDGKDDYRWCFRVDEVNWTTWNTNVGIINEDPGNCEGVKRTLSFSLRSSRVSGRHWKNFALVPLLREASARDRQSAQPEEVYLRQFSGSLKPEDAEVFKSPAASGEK
DNA repair nuclease/redox regulator APEX1 (Homo sapiens), sequence (P27695 whole entry, looked up): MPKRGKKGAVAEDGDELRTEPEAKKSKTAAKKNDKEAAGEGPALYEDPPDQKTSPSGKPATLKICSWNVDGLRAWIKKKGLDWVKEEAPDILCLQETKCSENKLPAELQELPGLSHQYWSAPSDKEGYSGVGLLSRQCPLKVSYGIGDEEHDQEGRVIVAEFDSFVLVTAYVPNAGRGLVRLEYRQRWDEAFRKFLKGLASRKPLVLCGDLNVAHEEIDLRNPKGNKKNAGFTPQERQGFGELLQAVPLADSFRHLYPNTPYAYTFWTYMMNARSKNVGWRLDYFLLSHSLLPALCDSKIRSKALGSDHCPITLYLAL
Thyrotropin-releasing hormone receptor (Homo sapiens), sequence (P34981 whole entry, looked up): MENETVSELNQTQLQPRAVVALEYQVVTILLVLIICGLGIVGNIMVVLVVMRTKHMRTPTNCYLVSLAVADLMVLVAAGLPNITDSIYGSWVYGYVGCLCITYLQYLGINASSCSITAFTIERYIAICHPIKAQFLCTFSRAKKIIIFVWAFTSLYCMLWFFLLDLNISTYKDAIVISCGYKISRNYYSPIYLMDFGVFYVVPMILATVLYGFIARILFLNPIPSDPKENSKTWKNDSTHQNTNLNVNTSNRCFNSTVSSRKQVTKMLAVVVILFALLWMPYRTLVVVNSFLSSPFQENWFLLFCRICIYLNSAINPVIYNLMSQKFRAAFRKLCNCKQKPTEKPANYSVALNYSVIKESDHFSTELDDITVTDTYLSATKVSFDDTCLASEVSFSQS
Phospholipid hydroperoxide glutathione peroxidase GPX4 (Homo sapiens), sequence (P36969 whole entry, looked up): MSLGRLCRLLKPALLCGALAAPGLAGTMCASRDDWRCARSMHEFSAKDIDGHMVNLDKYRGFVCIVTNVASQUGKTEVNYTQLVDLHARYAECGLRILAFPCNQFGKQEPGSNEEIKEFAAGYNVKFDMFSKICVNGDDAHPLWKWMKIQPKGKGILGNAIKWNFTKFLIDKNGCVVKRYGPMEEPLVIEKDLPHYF

C[C@H]1C2Cc3ccc(O)cc3[C@]1(C)CCN2CC1CC1
inactive: Potency [1] | outcome [2] | Potency [3] | Potency [4] | Potency [5] | Potency [6] | Potency [7] | outcome [8] | activation [9] 1.81%

NNCc1cccc(O)c1
inactive: Potency [1] | outcome [2] | Potency [3] | Potency [4] | Potency [5] | Potency [6] | outcome [8] | activation [9] 0.875%

C#CCN(C)C(C)Cc1ccccc1 (stereo unspecified)
inactive: Potency [1] | outcome [2] | Potency [3] | Potency [5] | Potency [6] | Potency [7] | outcome [8] | activation [9] -5.25%

CC[C@@H](CO)NC(=O)[C@H]1C=C2c3cccc4c3c(cn4C)C[C@H]2N(C)C1
inactive: Potency [3] | Potency [4] | Potency [6] | outcome [8] | activation [9] -2.81%

C[C@H]1OC[C@@H](C[N+](C)(C)C)O1
inactive: Potency [1] | outcome [2] | Potency [3] | Potency [4] | Potency [5] | Potency [6] | Potency [7] | outcome [8] | activation [9] 24.3%

Nc1ncnc2c1ncn2[C@@H]1O[C@H](COP(=O)(O)CP(=O)(O)OP(=O)(O)O)[C@H](O)[C@H]1O
inactive: Potency [1] | outcome [2] | Potency [3] | Potency [4] | Potency [6] | Potency [7] | outcome [8] | activation [9] 1.25%

COc1cc(C[C@@H](C)N)c(OC)cc1I
inactive: Potency [1] | outcome [2] | Potency [3] | Potency [4] | Potency [5] | Potency [6] | Potency [7] | outcome [8] | activation [9] 0.562%

CN1CCC23CCCC[C@H]2C1Cc1ccc(O)cc13 (stereo partly specified)
inactive: Potency [1] | outcome [2] | Potency [4] | Potency [5] | Potency [6] | Potency [7] | outcome [8] | activation [9] 0.625%

CCCN(CCC)[C@@H]1CCc2c(F)ccc(O)c2C1
inactive: Potency [1] | outcome [2] | Potency [3] | Potency [4] | Potency [5] | Potency [6] | outcome [8] | activation [9] -2.75%
active: Potency [7] 2.62 µM

COc1cc(C=C(C#N)C#N)cc(O)c1O
inactive: Potency [1] | outcome [2] | Potency [3] | Potency [4] | Potency [5] | Potency [7] | outcome [8] | activation [9] 2.88%

NC(Cn1ccc(=O)[nH]c1=O)C(=O)O (stereo unspecified)
inactive: Potency [1] | outcome [2] | Potency [3] | Potency [4] | Potency [5] | Potency [6] | Potency [7] | outcome [8] | activation [9] 0.375%

C/C1=C/C[C@@H](/C(C)=C/c2csc(C)n2)OC(=O)C[C@H](O)C(C)(C)C(=O)[C@H](C)[C@@H](O)[C@@H](C)CCC1
inactive: Potency [10]

COC(=O)C(N)CCCN=C(N)N[N+](=O)[O-] (stereo unspecified)
inactive: Potency [1] | outcome [2] | Potency [4] | Potency [5] | Potency [6] | Potency [7] | outcome [8] | activation [9] 1.06%

CC(C)(O)C1C2OC(=O)C1[C@]1(O)C[C@H]3O[C@]34C(=O)O[C@H]2[C@]14C (stereo partly specified) (tested in a mixture with another compound)
inactive: Potency [1] | outcome [2] | Potency [4] | Potency [5] | Potency [6] | Potency [7] | outcome [8] | activation [9] 0.625%

CCN1C[C@]2(C)CC[C@H](O)[C@@]34[C@@H]5C[C@@H]6[C@@H](OC)C[C@@](O)(C5[C@H]6O)[C@@H](C[C@@H]23)[C@@H]14
inactive: Potency [1] | outcome [2] | Potency [3] | Potency [4] | Potency [5] | Potency [6] | Potency [7] | outcome [8] | activation [9] 0.875%

— PubChem BioAssay (NCATS)
